High-throughput results (PubChem BioAssay)
Most compounds without a hit are left out; they make up all but 2.4% or so of the library.
M1 PAM parental – nonselective activator or artifact in parental CHO-K1 calcium assay; ATP EC20, Fluo-8 calcium fluorescence; 0% at ATP EC20, 100% at ATP max; hit rate 0.02% among 360,000; activation, % at 3 µM;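 active means activation above the run cutoff, the mean activation of all test compounds plus 3 SD, cut at about 40% in these data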;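 further: peak over basal fluorescence ratio in a 140 s read after ATP addition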
M1 ag – activates human CHRM1 receptor. P11229. CHO-K1 hM1, Fluo-8 calcium fluorescence, agonist mode; 0% DMSO, 100% acetylcholine EC100. activation, % at 3 µM. hit rate 0.33% among 360,000. AID 588814;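 active means activation above the run's mean compound activation plus 3 SD, cut at about 16% in these data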;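 further: peak over basal fluorescence ratio within a 140 s kinetic read after compound addition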
Target sequence (P11229 whole entry, looked up): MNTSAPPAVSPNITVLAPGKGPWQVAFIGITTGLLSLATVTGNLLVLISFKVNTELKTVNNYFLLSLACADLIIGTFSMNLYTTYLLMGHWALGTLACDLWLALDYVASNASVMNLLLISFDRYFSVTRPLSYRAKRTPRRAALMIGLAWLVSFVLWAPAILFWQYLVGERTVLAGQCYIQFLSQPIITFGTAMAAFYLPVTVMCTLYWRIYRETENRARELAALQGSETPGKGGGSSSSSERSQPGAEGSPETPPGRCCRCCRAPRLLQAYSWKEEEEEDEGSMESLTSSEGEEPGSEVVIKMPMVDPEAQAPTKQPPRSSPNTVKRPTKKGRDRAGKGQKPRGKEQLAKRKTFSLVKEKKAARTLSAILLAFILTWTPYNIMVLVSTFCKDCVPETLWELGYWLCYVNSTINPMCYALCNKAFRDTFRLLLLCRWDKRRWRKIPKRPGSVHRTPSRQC
CHO-K1 Ca antag – counter-screen for M1 antagonists: effect in parental CHO-K1 cells; ATP-induced calcium, Fluo-8 fluorescence; inhibition, % at 3 µM; hit rate 0.6% among 360,000;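 active means inhibition above a per-plate cutoff, the plate's mean sample inhibition plus 3 SD, cut at about 24% in these data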;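 further: 0% = DMSO plus EC80 ATP and 100% = DMSO alone without ATP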
M1 antag – human CHRM1 antagonism | P11229 | CHO-K1 hM1, Fluo-8 calcium fluorescence, ACh EC80 antagonist | inhibition, % at 3 µM | hit rate 1.3% among 360,000 | AID 588852;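 active means percent inhibition above its own plate's cutoff, namely the mean of that plate's compound wells plus 3 SD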;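 further: peak over basal fluorescence ratio during 140 s after agonist addition; 0% = ACh EC80 plus DMSO and 100% = DMSO alone without agonist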
M1 ag parental – M1 agonist counterscreen hit in parental CHO-K1 cells; Fluo-8 calcium fluorescence; scaled to maximal ATP response, vehicle zero; activation, % at 3 µM; hit rate 0.48% among 360,000; AID 602248; in the data active means activation above about 15%;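 further: untransfected CHO-K1 host cells lacking M1 receptor as counterscreen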
M1 PAM – positive allosteric modulators of human M1 muscarinic receptor; P11229; CHO-K1 hM1, Fluo-8 calcium fluorescence, ACh EC20; 0% = ACh EC20, 100% = maximal ACh; activation, % at 3 µM; hit rate 0.088% among 360,000; in the data active means activation above about 19%, passing the limit was not always enough
Active calls of the source: *; · = not tested or not shown.

SMILES	M1 PAM parental	M1 ag	CHO-K1 Ca antag	M1 antag	M1 ag parental	M1 PAM
CC(C)(C)OC(=O)N1CC2(CCCCC2)CC1Cc1ccc(C(F)(F)F)cc1 (stereo not drawn)	13.0	0.1	-17.8	-15.4	0.9	8.7
CCC(CO)Nc1ccn2nc(-c3cccc(Cl)c3)cc2n1 (stereo not drawn)	-11.4	1.9	-0.7	-13.1	1.3	2.8
O=C1CC(=C(c2ccccc2)c2ccccc2)C(=O)N1CCCN1CCN(c2cccc(Cl)c2)CC1	21.5	-4.9	-18.8	38.5*	0.2	-20.4
CCC(=O)Nc1ccc(-c2cc3ccccc3oc2=O)cc1	-15.9	1.1	24.8*	7.2	-0.6	6.6
CCc1nn(CC(=O)N2CC(C)CC(C)C2)c(=O)c2cccn12 (stereo not drawn)	0.3	-0.6	-9.8	-2.7	1.7	-1.3
COc1cc(/C=C/C(=O)OCC(=O)N2c3ccccc3NC(=O)C2(C)C)cc(OC)c1OC	6.7	0.0	-7.6	33.5*	8.7	-13.4
Cc1c(OC(C)C(=O)NCc2cccnc2)ccc2c3c(c(=O)oc12)CCCC3 (stereo not drawn)	-5.4	-1.4	57.6*	-5.6	3.6	1.4
CN1CCN(C(=O)Nc2cccc(-c3ccccc3)c2)CC1	2.0	-7.7	-3.6	31.0*	0.3	-15.8
Oc1ccccc1C1=Nc2nc3ccccc3n2C(c2ccccc2)C1 (stereo not drawn)	15.8	-3.2	-4.6	-28.9	1.4	-2.5
CCCCCc1ccc(OCCC[n+]2ccccc2)c(CCCCC)c1	16.5	-2.5	-3.9	69.1*	7.9	-27.4
Nc1n[nH]c(N)c1N=Nc1ccc2c(c1)OCO2	11.6	-5.0	-11.0	-4.4	0.2	9.8
CC[C@H](C)Cc1cn([C@@H](CCCN=C(NC(=O)OC(C)(C)C)NC(=O)OC(C)(C)C)C(=O)NCCCCCCCCCCC(=O)N2CCN(C(=O)OC(C)(C)C)CC2)nn1	2.3	-9.3	-6.6	29.4	1.4	-27.0
O=[N+]([O-])c1cccc(NC(=S)N2CCN(c3ccccn3)CC2)c1	-2.9	-2.0	5.3	-2.8	3.3	-0.1
COc1cc(C(=O)OCC(=O)Nc2sccc2C(N)=O)cc(OC)c1OC	12.9	-0.4	-1.8	33.4	7.8	-10.0
O=C(COc1ccc2ccccc2c1)N1CCNCC1	23.4	-3.1	-22.9	-20.8	0.1	16.9
COc1ccc(C2=NOC(Cn3c(Cc4ccc(Cl)cc4)nc4c3c(=O)n(C)c(=O)n4C)C2)cc1 (stereo not drawn)	-7.0	0.2	3.9	30.9*	0.4	-9.0
O=C(c1ccc(OC2CCN(C/C=C/c3ccccc3)CC2)cc1)N1CCCCC1	-12.0	-5.8	0.1	29.5*	0.8	-13.9
O=C(NCCCN1CCc2ccccc2C1)Nc1ccc(Br)cc1	19.2	-0.9	-4.5	43.6*	5.6	-14.1
CC(NC(=O)CN1CCCC1)C12CC3CC(CC(C3)C1)C2 (stereo not drawn)	-6.4	-4.2	1.4	2.9	0.0	9.1
CNCCCCOc1ccccc1-c1ccccc1	13.7	-7.6	-4.6	36.7*	3.5	-23.4
O=[N+]([O-])c1cc2c(c([N+](=O)[O-])c1)Nc1ccccc1O2	0.1	4.7	11.7	-4.8	16.8*	-1.4
Cc1ccccc1C(=O)N1CC(=O)Nc2ccc(F)cc2C1c1ccccc1 (stereo not drawn)	10.9	-3.4	6.5	-0.8	23.5*	-1.2
Cc1[nH]c2ccccc2c1/C=N\NC(=O)c1ccco1	6.5	0.7	1.6	-19.6	0.6	24.3*
Cc1cnc(CNC(=O)c2ccc3nc([C@@H]4O[C@H](CO)[C@H](O)[C@H](O)[C@H]4O)[nH]c3c2)cn1	14.7	-1.9	-18.6	-10.8	0.6	7.0
COCCCNC(=O)c1ccc(S(=O)(=O)c2ccc(C)cc2)c(NC(C)=O)c1	-6.6	-2.4	-17.4	-6.9	0.5	-3.6
SMILES	M1 PAM parental	M1 ag	CHO-K1 Ca antag	M1 antag	M1 ag parental	M1 PAM
Cc1cc(N2CCN(C)CC2)ccc1NC(=O)c1cccc(S(=O)(=O)N2CCc3ccccc3C2)c1	-0.2	-8.6	-4.3	79.2*	1.2	-28.2
O=C1NC[C@H](c2ccccc2)OC(=O)[C@H](Cc2ccc(F)cc2)C/C=C\C[C@H]1CC(=O)N(CCO)Cc1ccccc1	-7.0	0.6	6.1	41.7*	7.7	-21.2
C=CCn1c(SCC(C)=O)nnc1-c1ccc2ncccc2c1	9.9	-2.4	2.6	-7.2	2.2	4.1
COc1ccc(C(=O)ON=C(C)c2nccs2)cc1	24.3	-2.7	-10.1	-12.2	1.9	5.2
COc1ccc(-n2nc(C(=O)NCC(=O)NCCCN3CCC(C)CC3)c3ccccc3c2=O)cc1Cl	14.0	-10.6	-10.6	3.6	-0.5	-7.2
Cc1cccc(C)c1NC(=O)N1CCC(c2nc3ccccc3o2)CC1	-7.6	-6.4	-8.0	27.6*	1.2	-15.4
O=C(CNC(=O)C12CC3CC(CC(C3)C1)C2)NCc1ccccc1	-2.5	1.2	-6.6	-2.8	-0.1	11.0
CN(C(=O)c1ccc(NC(=O)Cc2ccccc2)cc1)c1ccccc1	-11.6	-0.5	3.5	2.0	2.7	-0.8
Nc1[nH]c2cc([N+](=O)[O-])ccc2c1-c1ccccn1	-4.0	15.8	11.8	27.2	10.0	-13.7
CC1(c2ccccc2)NC(=O)N(CC(=O)Nc2ccccc2N2CCCCC2)C1=O (stereo not drawn)	17.5	22.3*	-11.2	-2.6	6.5	5.8
CCOc1ccc(-c2cc(C(=O)NCc3ccc(C(F)(F)F)cc3)[nH]n2)c(C)c1	-7.7	-3.0	-0.1	1.7	-0.2	-2.8
CCOc1ccc(NC(=O)c2ccc3c(c2)S(=O)(=O)N=C2CCCCCN23)cc1	1.2	-1.4	8.7	-8.1	0.1	8.9
COc1ccccc1C(CNc1ncnc2sc(C)c(C)c12)N(C)C (stereo not drawn)	3.1	-10.9	-9.9	92.0*	2.6	-34.3
CCOC(=O)C1CCN(C(=O)CCC(=O)NCCc2ccc(Cl)cc2)CC1	15.8	-1.6	-10.1	-16.3	1.0	12.4
Cc1ccc(NC(=O)COC(=O)Cc2ccc(Br)cc2)cc1S(=O)(=O)N1CCOCC1	14.6	-1.5	-19.0	35.2*	5.2	-16.1
CC(=O)Nc1ccc(NC(=O)C(C)OC(=O)c2ccc3[nH]c(C)c(C)c3c2)cc1 (stereo not drawn)	8.8	0.2	-7.4	-4.5	1.2	3.5
C=CCc1ccccc1OCCNCCCOC	-16.3	-12.2	23.7*	20.0	-0.3	-14.8
CCCCNC(=S)N(CCCN(C)C)Cc1cc2cc3c(cc2[nH]c1=O)OCO3	7.3	-7.5	-7.7	-0.9	0.5	6.9
